According to ChEMBL document CHEMBL5606460, “ASAP - DENV-2 NS2B-NS3 protease fluorescence single point” (2024):
Out of some 2,000 compounds screened, about 110 (5.5%) showed an effect of 50% or more. What follows is part of a selection rich in strong results, with near analogues and random picks from the rest.

Target: Genome polyprotein (dengue virus type 2) (UniProt P29990)
[1] = Thailand/16681/1984, Concentration 25.0 uM, Number of replicates 1.0

Question: For `N#Cc1cccc(NC(=O)[C@@H](NC(=O)c2ccc(Oc3ccc(C(F)(F)F)cc3)cc2)c2ccc(OCc3ccccc3)cc2)c1`, which inhibition (Thailand/16681/1984, Concentration 49.5 uM, Number of replicates 2.0, Standard deviation 0.9263674997821656 %) is on record?
Answer: -5.09%

Question: And the inhibition (Thailand/16681/1984, Concentration 99.01 uM, Number of replicates 2.0, Standard deviation 0.4269393146330484 %)?
Answer: -4.04%

Question: What about the inhibition (Thailand/16681/1984, Concentration 198.0 uM, Number of replicates 2.0, Standard deviation 0.9636779131327375 %) of the same molecule?
Answer: -5.31%

Question: What does the source list for `CN(C)Cc1cc(C(=O)Nc2cc(Cl)cc(C(=O)NC(C)(C)CO)c2)ccn1`?
Answer: inhibition (Thailand/16681/1984, Concentration 49.5 uM, Number of replicates 2.0, Standard deviation 0.8373879793632091 %): -0.805%; inhibition (Thailand/16681/1984, Concentration 99.01 uM, Number of replicates 2.0, Standard deviation 1.3878191722501325 %): -0.768%; inhibition (Thailand/16681/1984, Concentration 198.0 uM, Number of replicates 2.0, Standard deviation 1.150645337077672 %): -0.077%

Question: Which results are given for `O=C(/C=C/c1ccc(N2CCNCC2)cc1)C(=O)N1CCOCC1`?
Answer: inhibition (Thailand/16681/1984, Concentration 49.5 uM, Number of replicates 2.0, Standard deviation 1.4144964098734516 %): 1.52%; inhibition (Thailand/16681/1984, Concentration 99.01 uM, Number of replicates 2.0, Standard deviation 0.4568300281843685 %): 5.18%; inhibition (Thailand/16681/1984, Concentration 198.0 uM, Number of replicates 2.0, Standard deviation 1.1436463049734074 %): 13.3%

Question: How did the inhibition [1] turn out when `CN(Cc1ccc(N2CCOCC2)cc1)C(=O)C1CCN(c2ccc(C=O)cc2)CC1` was run?
Answer: 13.2%

Question: `Nc1ccc(/C=C/C(=O)C(=O)N2CCN(CCc3ccccc3)CC2)cc1` was tested. Which inhibition (Thailand/16681/1984, Concentration 49.5 uM, Number of replicates 2.0, Standard deviation 0.14046836541625998 %) did it give?
Answer: 23.4%

Question: What about the inhibition (Thailand/16681/1984, Concentration 99.01 uM, Number of replicates 2.0, Standard deviation 0.26272659487750905 %) of the same molecule?
Answer: 40.1%

Question: What about the inhibition (Thailand/16681/1984, Concentration 198.0 uM, Number of replicates 2.0, Standard deviation 0.8058693227147314 %) of the same molecule?
Answer: 60.1%

Question: For `O=Cc1ccc(N2CCC(C(=O)N3CCOCC3)CC2)cc1`, which inhibition [1] is on record?
Answer: 13.3%

Question: For `NCc1ccc(/C=C/C(=O)C(=O)N2CCOCC2)cc1`, which inhibition (Thailand/16681/1984, Concentration 49.5 uM, Number of replicates 2.0, Standard deviation 0.4887874545992688 %) is on record?
Answer: 28.7%

Question: What about the inhibition (Thailand/16681/1984, Concentration 99.01 uM, Number of replicates 2.0, Standard deviation 0.17235835687354284 %) of the same molecule?
Answer: 48.5%

Question: What about the inhibition (Thailand/16681/1984, Concentration 198.0 uM, Number of replicates 2.0, Standard deviation 0.3206181572929207 %) of the same molecule?
Answer: 70.2%

Question: For `CN(C)c1ccc(/C=C/C(=O)C(=O)N2CCOCC2)cc1`, which inhibition (Thailand/16681/1984, Concentration 49.5 uM, Number of replicates 2.0, Standard deviation 1.4993650320557768 %) is on record?
Answer: 37.9%

Question: What about the inhibition (Thailand/16681/1984, Concentration 99.01 uM, Number of replicates 2.0, Standard deviation 1.3662996762867583 %) of the same molecule?
Answer: 59.5%

Question: And the inhibition (Thailand/16681/1984, Concentration 198.0 uM, Number of replicates 2.0, Standard deviation 0.7538742729933879 %)?
Answer: 78.8%

Question: How did the inhibition (Thailand/16681/1984, Concentration 49.5 uM, Number of replicates 2.0, Standard deviation 1.1058163895680901 %) turn out when `O=C(/C=C/c1ccccc1)C(=O)N1CCN(CCc2ccccc2)CC1` was run?
Answer: -0.075%

Question: What about the inhibition (Thailand/16681/1984, Concentration 99.01 uM, Number of replicates 2.0, Standard deviation 1.051850300329286 %) of the same molecule?
Answer: 3.22%

Question: And the inhibition (Thailand/16681/1984, Concentration 198.0 uM, Number of replicates 2.0, Standard deviation 0.9821847629012651 %)?
Answer: 9.52%

Question: How did the inhibition [1] turn out when `O=Cc1ccc(N2CCC(C(=O)N3CCN(CCc4ccccc4)CC3)CC2)cc1` was run?
Answer: 33%

Question: With `CC(=O)N1CCC(N(C)C(=O)C2CCN(c3ccc(C=O)cc3)CC2)CC1` as the molecule, how does the inhibition [1] read?
Answer: 10.9%

Question: Which inhibition (Thailand/16681/1984, Concentration 49.5 uM, Number of replicates 2.0, Standard deviation 1.242021000664882 %) does the source give for `CNC(=O)c1cc(Cl)ccc1NS(=O)(=O)c1[nH]ncc1C(=O)OC` here?
Answer: -1.06%

Question: And the inhibition (Thailand/16681/1984, Concentration 99.01 uM, Number of replicates 2.0, Standard deviation 0.08117786480507469 %)?
Answer: 0.923%

Question: What about the inhibition (Thailand/16681/1984, Concentration 198.0 uM, Number of replicates 2.0, Standard deviation 0.003820190349027435 %) of the same molecule?
Answer: 2.41%

Question: `COc1cc(Cl)c(C)cc1NC(=O)C1CCN(c2ccc(C=O)cc2)CC1` was tested. Which inhibition [1] did it give?
Answer: 13.9%

Question: `CC(C)(CNC(=O)C1CCN(c2ccc(C=O)cc2)CC1)c1cccc(Cl)c1` was tested. Which inhibition [1] did it give?
Answer: 10.4%

Question: Which results are given for `N[C@H]1C[C@H](CNC(=O)[C@@H](NC(=O)OCc2ccccc2)c2ccc(OCc3ccccc3)cc2)C1`?
Answer: inhibition (Thailand/16681/1984, Concentration 49.5 uM, Number of replicates 2.0, Standard deviation 4.035148717327061 %): -7.81%; inhibition (Thailand/16681/1984, Concentration 99.01 uM, Number of replicates 2.0, Standard deviation 3.6381547385610027 %): -5.23%; inhibition (Thailand/16681/1984, Concentration 198.0 uM, Number of replicates 2.0, Standard deviation 2.7035240962471856 %): 9.08%

Question: How did the inhibition [1] turn out when `O=Cc1ccc(N2CCC(C(=O)NC3C4CC5CC(C4)CC3C5)CC2)cc1` (stereo not given) was run?
Answer: 6.37%

Question: Which inhibition [1] does the source give for `CN(Cc1cccc2ccccc12)C(=O)C1CCN(c2ccc(C=O)cc2)CC1` here?
Answer: 11.3%
